Test results reported in the supplement of paper PMC3545927.
This is one part of the list. The true hit rate is not given.

Biological target: furin, P09958
Assay: furin cleavage Z-score vs untreated control; higher = more cleavage, active = 3.5 or more, inactive = 1 or less, 8 variable residues between constant flanks
How it was run: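 Read counts from sequencing released DNA gave abundance for each bead-bound 8-mer peptide–cDNA fusion cut by purified furin over 7.5, 15 or 30 min. The cleavage Z-score compares log counts with furin-free reactions after lowess adjustment and median absolute deviation scaling.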
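Also: purified furin at 1:10 enzyme:substrate in 50 mM HEPES pH 7.5.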

furin, P09958, sequence (P09958 whole entry): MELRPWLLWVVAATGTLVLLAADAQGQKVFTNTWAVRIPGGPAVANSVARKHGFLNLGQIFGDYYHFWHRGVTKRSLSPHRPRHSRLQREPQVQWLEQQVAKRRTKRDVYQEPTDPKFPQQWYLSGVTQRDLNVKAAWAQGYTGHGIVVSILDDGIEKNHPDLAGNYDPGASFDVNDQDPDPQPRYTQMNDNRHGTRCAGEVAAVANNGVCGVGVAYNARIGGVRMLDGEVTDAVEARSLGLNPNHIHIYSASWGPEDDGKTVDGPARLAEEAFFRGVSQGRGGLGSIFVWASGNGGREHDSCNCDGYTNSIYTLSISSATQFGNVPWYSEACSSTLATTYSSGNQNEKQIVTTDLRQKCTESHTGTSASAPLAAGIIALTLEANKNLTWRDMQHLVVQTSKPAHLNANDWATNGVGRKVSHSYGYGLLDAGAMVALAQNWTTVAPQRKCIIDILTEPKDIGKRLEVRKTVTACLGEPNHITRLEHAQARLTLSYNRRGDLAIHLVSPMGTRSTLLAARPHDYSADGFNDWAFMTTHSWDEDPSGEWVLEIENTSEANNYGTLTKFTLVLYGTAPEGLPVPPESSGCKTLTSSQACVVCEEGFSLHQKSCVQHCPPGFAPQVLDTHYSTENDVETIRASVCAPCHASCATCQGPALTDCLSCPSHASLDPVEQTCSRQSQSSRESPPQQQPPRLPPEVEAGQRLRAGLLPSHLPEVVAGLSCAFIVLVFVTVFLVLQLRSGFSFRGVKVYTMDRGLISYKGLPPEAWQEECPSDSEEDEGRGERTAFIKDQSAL

Row | Sequence | furin cleavage Z-score (7.5 min) | furin cleavage Z-score (15 min) | furin cleavage Z-score (30 min)
1 | CAVGSSIASWAGNASASA [HC513] | 1.24 | 0.758 (inactive) | 1.42
2 | CAEVVTSIWVAGNASASA [HC2204] | -1.22 (inactive) | -0.886 (inactive) | -0.589 (inactive)
3 | CAQTFLATCIAGNASASA [HC694] | -1.16 (inactive) | 1.03 | 0.494 (inactive)
4 | CAEVVTCTWVAGNASASA [HC154] | 0.26 (inactive) | 0.377 (inactive) | 0.00628 (inactive)
5 | CAWAKHMWNFAGNASASA [HC1041] | 2.37 | 1.51 | -0.0839 (inactive)
6 | CARQSRAPSKAGNASASA [FS-3044] | -0.34 (inactive) | -1.03 (inactive) | 0.0856 (inactive)
7 | CARRARFVSKAGNASASA [FS-2592] | 1.79 | 3.6 (active) | 4.51 (active)
8 | CARRARVVWCAGNASASA [FS-1773] | -0.495 (inactive) | -0.908 (inactive) | -1.05 (inactive)
9 | CATSCGNTLTAGNASASA [HC1514] | 0.831 (inactive) | -1.07 (inactive) | 0.652 (inactive)
10 | CALSSREARVAGNASASA [FS-273] | 0.397 (inactive) | 1.38 | -0.0178 (inactive)
11 | CALSSRTARSAGNASASA [FS-828] | 10.9 (active) | 12.5 (active) | 10.5 (active)
12 | CATSNRQPRKAGNASASA [FS-1426] | 0.777 (inactive) | 2.06 | 3.28
13 | CAVYSTTSRSAGNASASA [HC1389] | 0.122 (inactive) | -0.119 (inactive) | -0.531 (inactive)
14 | CALSSRVPRSAGNASASA [FS-616] | 10.7 (active) | 10.8 (active) | 8.57 (active)
15 | CAPFPRDVGKAGNASASA [FS-2542] | 0.749 (inactive) | 0.654 (inactive) | -0.494 (inactive)
16 | CAPFSRVPRKAGNASASA [FS-1380] | 4.53 (active) | 5.54 (active) | 7.08 (active)
17 | CAVSGRVPRSAGNASASA [FS-1103] | 8.22 (active) | 7.59 (active) | 5.91 (active)
18 | CAEVVVCCSMAGNASASA [HC2130] | 0.168 (inactive) | -0.257 (inactive) | -0.566 (inactive)
19 | CARIGRTARSAGNASASA [FS-559] | 14.2 (active) | 12.8 (active) | 11.2 (active)
20 | CAVSGRRNRSAGNASASA [FS-1435] | 7.11 (active) | 8.52 (active) | 7.39 (active)
21 | CAESGRENRSAGNASASA [FS-764] | 0.222 (inactive) | 0.598 (inactive) | -0.14 (inactive)
22 | CALSSRHSRSAGNASASA [FS-688] | 7.04 (active) | 9.83 (active) | 7.06 (active)
23 | CADVVTSTWVAGNASASA [HC2151] | 0.471 (inactive) | -0.0629 (inactive) | 0.991 (inactive)
24 | CALLGPADGMAGNASASA [HC666] | -0.849 (inactive) | -0.827 (inactive) | -0.909 (inactive)
25 | CATYVYNHLTAGNASASA [HC634] | -0.232 (inactive) | 0.658 (inactive) | 0.0846 (inactive)
26 | CAYEECSQHLAGNASASA [HC1669] | 1.21 | 0.943 (inactive) | 2.11
27 | CAEVVTSTWMAGNASASA [HC2246] | 1.57 | 0.473 (inactive) | 0.947 (inactive)
